These results are taken from PubChem BioAssay (Tox21).

The nature of assay [1]: qHTS assay for small molecules that induce genotoxicity in human embryonic kidney cells expressing luciferase-tagged ATAD5 (AID 651632). Note: nearly all actives have a fitted effect of over 15% in size. The method in brief: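 Quantitative HTS in HEK293T expressing luciferase-tagged ATAD5, whose levels rise upon DNA damage. Exposure ran 16 hr at 37C and 5% CO2, with luminescence read 30 min after Amplite addition at room temperature.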
Assay [2] in a line: qHTS assay for small molecule agonists of the p53 signaling pathway - cell viability (AID 651633; calls by dose curve; note: nearly all actives have a fitted effect of over 30% in size; note: potency is the fitted concentration of half-maximal effect). Summed up: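 p53RE-bla cells, seeded at 4,000 per well and rested 5 h at 37 C/5% CO2, received compounds in DMSO for 16 h at 37 C. CellTiter-Glo was then added, and luminescence was read after 30 min at room temperature to gauge cytotoxicity.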
In general terms: In qHTS, concentration-response curves come from the screen itself.

Assay [3] in a line: qHTS assay for small molecules that induce genotoxicity in human embryonic kidney cells expressing luciferase-tagged ATAD5 - cell viability (AID 651634; calls by dose curve; note: nearly all actives have a fitted effect of over 25% in size). The method in brief: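 After 15.5 hr incubation with compound at 37C, 5% CO2, HEK293T ATAD5-luciferase cells received CellTiter-Fluor reagent; fluorescence intensity was quantified following 30 min at 37C.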
Assay [4] is described as follows: qHTS assay for small molecule disruptors of the mitochondrial membrane potential (AID 720635). Note: potency is the fitted concentration of half-maximal effect. The method in brief:
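HepG2 cells (2,000/well) attached overnight at 37C, then took compound for 1 hr at 37C, 5% CO2. Mito-MPS dye was added for 30 min; fluorescence was read at 490/535 nm (monomers) and 540/590 nm (aggregates).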

Assay [5] is described as follows: qHTS assay to test for compound auto fluorescence at 535 nm (green) in HepG2 cells (AID 720675).
A short description of assay [6]: qHTS assay to test for compound auto fluorescence at 460 nm (blue) in HEK293 cells (AID 720678). Summed up:
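Auto fluorescence in the blue band was quantified as triamterene equivalency. HEK293 cells were seeded at 2,000/well, dosed after a 4-5 hr attachment, and kept overnight at 37C before the 405/460 nm reading.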

Assay [7] is described as follows: qHTS assay to test for compound auto fluorescence at 590 nm (red) in HEK293 cells (AID 720679). The method in brief: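 Autofluorescence equivalency to Rose Bengal sodium, 540/590nm, in HEK293 cells exposed overnight to 23 nL compound per well.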
The nature of assay [8]: qHTS assay to test for compound auto fluorescence at 535 nm (green) in HEK293 cells (AID 720680).
The nature of assay [9]: qHTS assay to test for compound auto fluorescence at 460 nm (blue) in HEK293 cell free culture (AID 720681). Summed up: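 Test compounds were pinned into cell-free culture medium (DMEM with 10% FBS) and fluorescence was read directly at Ex/Em 405/460 nm. Signals were expressed as fluorescence equivalents of triamterene, with DMSO vehicle as control.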
A short description of assay [10]: qHTS assay to test for compound auto fluorescence at 535 nm (green) in HEK293 cell free culture (AID 720682). The method in brief: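 Cell-free medium (DMEM, 10% FBS) receives compound or DMSO by pintool. Plate read directly at Ex 485/Em 535 nm. Signal converted to fluorescein equivalency.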
The nature of assay [11]: qHTS assay to test for compound auto fluorescence at 590 nm (red) in HEK293 cell free culture (AID 720683). The method in brief:
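Tox21 10K library compounds were pinned into cell-free DMEM with 10% FBS and fluorescence was read at excitation 540 nm. Activity is expressed as Rose Bengal sodium equivalency.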

Assay [12] can be described thus: qHTS assay to test for compound auto fluorescence at 590 nm (red) in HepG2 cell free culture (AID 720684). Summed up: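 Ex 540 / Em 590 nm read of compound in cell-free MEM (10% FBS). Rose Bengal sodium reference.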
Assay [13] can be described thus: qHTS assay to test for compound auto fluorescence at 535 nm (green) in HepG2 cell free culture (AID 720686).
Assay [14] can be described thus: qHTS assay to test for compound auto fluorescence at 460 nm (blue) in HepG2 cells (AID 720687). Summed up:
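Cells (2,000/well in MEM with 10% FBS) attached overnight at 37 C, then were exposed to compound or DMSO for 1 hr at 37 C, 5% CO2. Fluorescence read at Ex/Em 405/460 nm, expressed as triamterene-equivalent signal.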

The nature of assay [15]: qHTS assay to test for compound auto fluorescence at 590 nm (red) in HepG2 cells (AID 720674). Summed up: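 Compound auto-fluorescence is scored relative to Rose Bengal sodium, measured at 540/590 nm in live HepG2 cultures after 1 hr compound contact (37 C, 5% CO2).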
Assay [16] is described as follows: qHTS assay to test for compound auto fluorescence at 460 nm (blue) in HepG2 cell free culture (AID 720685). Summed up:
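Cell-free plates of MEM plus 10% FBS received 23 nL compound or DMSO vehicle; blue-channel (405/460 nm) intensity scored against triamterene as reference fluorophore.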

The target in assay [17] is Glucocorticoid receptor (Homo sapiens) (UniProt P04150). Nature of the assay: qHTS assay to identify small molecule agonists of the glucocorticoid receptor (GR) signaling pathway (AID 720691; active = well fitted activation curve with a large enough effect in the signal ratio in the repeat runs, not every such curve was filed as active; the % refers to the signal ratio; note: potency is the fitted concentration of half-maximal effect). The conditions noted are these: GR-bla HeLa, beta-lactamase reporter ratio, 18 h; activation: at 62.4 µM (top of the series) unless noted. Summed up: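 Cells: GR-bla HeLa, endogenous GR with stably integrated GRE-beta-lactamase reporter. Treatment 18 h, 37 C, compounds delivered in DMSO. Detection via LiveBLAzer B/G FRET substrate, 2 h RT, fluorescence intensity.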

For assay [18] the target is unchanged. Nature of the assay: qHTS assay to identify small molecule antagonists of the glucocorticoid receptor (GR) signaling pathway (AID 720692; active = well fitted inhibition curve with a large enough effect in the signal ratio in the repeat runs, not every such curve was filed as active; the % refers to the signal ratio). The method in brief:
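Quantitative HTS in antagonist format: HeLa cells expressing endogenous GR and a stably integrated GRE-bla reporter, stimulated with 5 nM dexamethasone (final) alongside test compounds for 18 h.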

A short description of assay [19]: qHTS assay for small molecule disruptors of the mitochondrial membrane potential - cell viability (AID 720634; calls by dose curve;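 note: human HepG2 liver cancer cells; nearly all actives have a fitted effect of over 20% in size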). Summed up:
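ATP-based luminescent viability readout (CellTiter-Glo, 30 min, room temperature) in HepG2 cells multiplexed with the m-MPI membrane potential dye; compound exposure lasted 1 hr at 37 C.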

Values without a mark were called inactive. Results filed as inconclusive are left out. Active and inactive are the calls of the source. Unless noted, calls come from the whole dose curve; as a rule, active = well fitted curve in the direction sought with a large enough effect in the repeat runs; inconclusive = weak or mixed curves; inactive = no such curve, though single readings can be large; an effect the other way counts as inactive or inconclusive.

Sequence of Glucocorticoid receptor (Homo sapiens) (P04150 whole entry, looked up): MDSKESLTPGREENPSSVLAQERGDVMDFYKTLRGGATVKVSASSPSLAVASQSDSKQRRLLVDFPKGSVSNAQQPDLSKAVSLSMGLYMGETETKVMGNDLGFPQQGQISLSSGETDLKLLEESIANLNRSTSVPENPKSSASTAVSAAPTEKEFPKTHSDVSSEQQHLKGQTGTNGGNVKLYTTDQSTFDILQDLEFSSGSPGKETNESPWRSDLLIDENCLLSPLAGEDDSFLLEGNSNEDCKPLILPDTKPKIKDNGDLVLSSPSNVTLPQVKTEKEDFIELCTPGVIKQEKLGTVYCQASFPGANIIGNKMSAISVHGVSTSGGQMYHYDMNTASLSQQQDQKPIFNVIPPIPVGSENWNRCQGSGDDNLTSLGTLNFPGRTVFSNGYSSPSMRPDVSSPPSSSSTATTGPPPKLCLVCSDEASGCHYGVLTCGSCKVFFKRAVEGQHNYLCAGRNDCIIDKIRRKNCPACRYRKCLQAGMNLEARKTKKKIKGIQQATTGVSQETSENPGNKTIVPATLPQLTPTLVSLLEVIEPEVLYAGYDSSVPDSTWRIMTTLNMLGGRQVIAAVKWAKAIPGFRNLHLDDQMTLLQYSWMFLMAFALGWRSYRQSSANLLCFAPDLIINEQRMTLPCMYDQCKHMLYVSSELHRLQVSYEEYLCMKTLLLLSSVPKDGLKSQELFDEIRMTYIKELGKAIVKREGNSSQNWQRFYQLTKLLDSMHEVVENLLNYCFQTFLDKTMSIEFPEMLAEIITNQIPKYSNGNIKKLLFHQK

Consider `CCOC(=O)NCCOc1ccc(Oc2ccccc2)cc1`, for which the Potency result in assay [1], in assay [2], in assay [3], in [5], in [7] and in assay [11] was “inactive” each time. For the same compound, the Potency result in assay [12] and in assay [13] was “inactive” each time. Further, the Potency in assay [4] is 27.3 µM (active). Further, the result in assay [6], in assay [8], in [9], in assay [10] and in assay [14] was inactive.

As to `CN(Cc1ccc(C(C)(C)C)cc1)Cc1cccc2ccccc12`, the Potency entry in assay [1], in [3], in assay [4], in assay [15], in assay [7] and in assay [11] was “inactive” in each case. Also, the Potency result in [12], in [13], in assay [17] and in assay [18] was “inactive” each time. For the same compound, the Potency in assay [2] is 23.7 µM (active). Also, the call in assay [6], in [8], in [9], in assay [10], in assay [16] and in assay [14] was inactive.

`COc1ccc(C(=O)Nc2nc3ccccc3c(NCc3ccccc3)c2C#N)cc1`: the Potency result in assay [1], in [2], in assay [3], in assay [5], in assay [7] and in [11] was “inactive” throughout. For the same compound, the Potency entry in [12] and in assay [13] was “inactive” throughout. The Potency in assay [4] was 5.45 µM (active). Moreover, the call in [6], in assay [8], in [9], in assay [10], in assay [16] and in [14] was inactive.

On to `O=C(O)c1nc(Cl)c(Cl)c(Cl)c1Cl`, for which the Potency result in [1], in assay [2], in assay [3], in assay [4], in assay [15] and in assay [5] was “inactive” throughout. Further, the Potency entry in assay [7], in assay [11], in assay [12], in assay [13] and in assay [17] was “inactive” throughout. For the same compound, the outcome in assay [6], in assay [8], in [9], in assay [16] and in assay [14] was inactive.

Regarding `C[Si](C)(CCCN)O[Si](C)(C)CCCN`, the Potency entry in [1], in [2], in assay [3], in assay [19], in assay [15] and in assay [5] was “inactive” in each case. Moreover, the Potency result in assay [11], in [12], in assay [13], in [17] and in assay [18] was “inactive” in each case. For the same compound, the outcome in assay [6], in assay [8], in assay [9], in assay [10] and in [14] was inactive.

Regarding `CCC(=O)O[C@]1(C(=O)CCl)[C@@H](C)C[C@H]2[C@@H]3CCC4=CC(=O)C=C[C@]4(C)[C@@]3(F)[C@@H](O)C[C@@]21C`, the Potency entry in assay [1], in assay [2], in [3], in assay [5], in [7] and in [11] was “inactive” throughout. Further, the Potency result in assay [12] and in assay [13] was “inactive” throughout. The Potency in assay [4] is 23.7 µM (active); in [17], 0.0006 µM (active). Also, the compound was classed as inactive in assay [6], in assay [8], in assay [9], in [10], in assay [16] and in [14].

Turning to `CCOC(=O)COC(=O)c1cc(Oc2ccc(C(F)(F)F)cc2Cl)ccc1[N+](=O)[O-]`, the Potency result in assay [1], in assay [2], in [3], in assay [15], in assay [5] and in assay [7] was “inactive” in each case. In addition, the Potency entry in assay [12] and in assay [13] was “inactive” each time. Further, in [4], the Potency is 61.1 µM (active). Besides, the compound was classed as inactive in assay [6], in assay [8], in assay [9], in assay [10], in [16] and in assay [14].
